Hits are enriched below; roughly 1.6% of the tested compounds scored in any of these assays.
p53ts 32C tox = cytotoxicity in p53ts cells at permissive temperature. H1299-p53A138V at 32C, ATP luminescence viability, 24 h. Potency, µM (titrated, usually from 46.1 µM), inactives show top-dose activity change, negative = cytotoxicity, actives largely listed as cytotoxic. actives 0.93% (n = 130,000);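 further: 0% = DMSO and -100% = full killing by reference compound; nearly all actives have a fitted effect of over 55% in size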
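Cells: H1299 p53ts (A138V), 600/well, pre-incubated 16–30 h at 37C. Cpd up to 46 uM, 24 h, 32C. Readout: ATPlite luminescence, 20 min RT. Normalization: DMSO vs tamoxifen 100 uM. AC50 by Hill equation.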
p53ts 39C tox = kills p53ts cells at the nonpermissive temperature. Potency, µM (titrated, usually from 46.1 µM), for the others: top-dose activity change, negative = cell killing, actives largely listed as cytotoxic. H1299-p53A138V viability at 39C, ATP luminescence, 24 h. AID 902. actives 1.5% (n = 130,000); further: on the % scale 0 is the no-effect control and ±100 the full control effect; nearly all actives have a fitted effect of over 55% in size
Peg3 imprint = genomic imprint erasure induction; mouse ES Peg3-LacZ reporter, beta-gal luminescence, 40 h; Potency, µM (doses to about 60.7 µM), for the others: at the top dose activity change, positive = activation, hits mostly activators; actives 0.02% (n = 110,000); AID 1948
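Each well holds 300 Peg3LacZ-Neo (maternal) female ES cells incubated 40 h at 37C, 5% CO2. LacZ is measured by BetaGlo luminescence, with AC50 and maximum efficacy derived from dose-response curves.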
The depositor's hits bear a star; ? = inconclusive; . = no result given; ! = not active in a repeat; [ ] = another dose, or the depositor's remark. The call rests on the fitted dose curve; in most records, active means well fitted curve in the direction sought with a large enough effect; inconclusive means small, poorly fitted or top-dose-only effect, or another doubt; inactive means no such curve, though single readings can be large; an effect the other way counts as inactive or inconclusive. Potency means the concentration at half of the fitted maximal effect.

SMILES | p53ts 32C tox | p53ts 39C tox | Peg3 imprint
COc1cc(N=C(N)N=C(N)N)c2ncccc2c1 | -5.7%[9.22 µM] | 1.0%[9.22 µM] | -10.2%[10.9 µM]
C[C@@H]1NCC[C@H](CC(=O)O)[C@H]1CC(=O)O | 4.3%[9.22 µM] | 2.7%[9.22 µM] | -2.2%[10.9 µM]
Nc1nc2c(nc(Br)n2C2O[C@H]3COP(=O)(O)O[C@@H]3C2O)c(=O)[nH]1 (some centres not stated) | . | . | -7.4%
O=C1c2[nH]nc(-c3ccc(Br)cc3)c2C(c2cccc(O)c2)N1c1ccc(Cl)cc1 (configuration not stated) | ? | 15.8µM* | 3.1%[10.9 µM]
Cc1cccc(NC(=O)CSc2nc(=O)n(CCN3CCOCC3)c3c2CCC3)c1C | -5.9% | 10.6% | -9.3%[10.9 µM]
COC(=O)CNc1c(-c2ccccn2)nc2ccc(Br)cn12 | 15.8µM* | 12.6µM* | -90.3%
CCN(CC)C(=O)C1CCN(C(=O)c2cnn(-c3ccccc3)c2-n2cccc2)CC1 | -0.1% | -7.6% | 10.7%[10.9 µM]
CCCCNc1nc(C)nc2c1nc(-c1ccccc1)n2C(C)CCCN(CC)CC (configuration not stated) | -17.0% | -20.7% | -6.9%
N#Cc1c(C(F)(F)F)cc(-c2cccs2)nc1SCC(=O)Nc1cccc(Br)c1 | -15.3% | 12.6µM* | -3.0%[10.9 µM]
Cc1cc2nc(-c3cccc(NC(=O)CSc4ccc(Cl)cc4)c3)oc2cc1C | -15.8% | 15.0% | -11.5%[10.9 µM]
COc1ccc(-c2nc(SCC(=O)Nc3cccc(C(C)=O)c3)n[nH]2)cc1 | ? | 31.6µM* | -11.6%[10.9 µM]
Cc1ccc(NC(=O)Cn2c(-c3cncs3)nc3ccccc32)cc1Br | -4.6% | -21.4% | -14.1%[10.9 µM]
CCOc1ccc(CNc2cc(C)nc3nc(-c4cccc(C)c4)nn23)cc1OC | -28.0% | 7.94µM* | -12.4%[10.9 µM]
CC(=O)c1ccc(NC(=O)CSc2nnc3ccc(-c4ccc(Cl)cc4)nn23)cc1 | 11.1% | -7.0% | -7.8%[10.9 µM]
N#Cc1cccc(-c2ccc3ncnc(NCCN4CCOCC4)c3c2)c1 | 4.3% | -3.4% | -16.8%
O=C(Nc1ccc2oc(-c3ccccc3)nc2c1)c1cccnc1 | -5.7% | -8.6% | -21.9%
CC(=O)N1CCC2(CCCN(c3ccc(-c4ccccc4)cc3)C2)CC1 | -6.1% | -18.6% | .
COc1ccc2nc(NC(=O)c3nc(S(=O)(=O)Cc4ccc(C)cc4)ncc3Cl)sc2c1 | ? | 6.31µM* | -17.9%[10.9 µM]
CCOc1ccccc1NS(=O)(=O)c1ccc2oc(=O)c3ncn(C)c3c2c1 | ? | 20µM* | 3.2%[10.9 µM]
CCCn1cc(S(=O)(=O)c2cc(C)ccc2C)c(=O)c2cc(F)c(N3CCOCC3)cc21 | -6.2% | . | .
Cc1ccc(C(=O)Nc2ccc3c(c2)CCC3)o1 | 12.6µM* | ? | .
CC1(C)N=C(N)N=C(N)N1c1cccc(OCc2cccc(N)c2)c1 | 9.7%[9.22 µM] | 10.8%[9.22 µM] | -10.4%[10.9 µM]
Cc1ccc(C)c(NC(=O)Cn2c(=O)oc3cc(S(=O)(=O)NCc4ccccc4)ccc32)c1 | -8.8% | -28.0% | -6.7%[10.9 µM]
Cc1oc(-c2nc3ccccc3n2C)cc1C(=O)c1ccccc1 | 5.01µM* | 3.98µM* | -94.1%
c1ccc(-c2cccc(N3CCCC4(CCNCC4)C3)c2)cc1 | -18.9% | 12.6µM* | .
SMILES | p53ts 32C tox | p53ts 39C tox | Peg3 imprint
Cc1ccc2nc(-c3ccc(NC(=O)c4ccc(S(C)(=O)=O)cc4)cc3)sc2c1 | 2.4% | 7.4% | ?
COc1cccc2cc(C(=O)Nc3ccc(CC(=O)O)cc3)c(=O)oc12 | 5.01µM* | 7.94µM* | -51.6%[10.9 µM]
COc1ccc(C(=O)Nc2nc3ccc(S(C)(=O)=O)cc3s2)cc1 | 2.0% | -14.7% | .
CSc1cccc(-n2nnc(-c3nsc(NC(=O)c4cccs4)n3)c2C)c1 | 0.8% | 12.6µM* | -36.2%[10.9 µM]
COc1ccc(CNCc2c(C(=O)O)c(C)n(Cc3ccc(Cl)cc3)c2C)c(OC)c1 | 2.2% | -15.7% | 16.1%[10.9 µM]
CN(C)CCCN1c2ccccc2CCc2ccc(Cl)cc21 | -12.1% | 20µM*! | -10.6%
Cc1cc2c(cc3c(SCc4ccc(Cl)cc4)nnc(C)n32)o1 | -10.2% | 10µM* | -12.6%[10.9 µM]
COc1ccc(/C=C/C(=O)Nc2ccc(Cl)c(Cl)c2)cc1OC | ? | ? | -7.1%[10.9 µM]
Cc1cc(N2CCCCC2)nc2ccc(NC(=O)/C=C/c3ccccc3Cl)cc12 | 10.9% | ? | 1.6%[10.9 µM]
O=C(OCC(=O)N1CCCCCC1)c1n[nH]c(=O)c2ccccc12 | -3.0% | -1.9% | -14.0%
COCCNc1nc(C)nc2c1nc(-c1ccccc1)n2CCCN1CCCCC1C (configuration not stated) | 4.0% | -2.6% | -0.8%

Screens: PubChem, National Center for Advancing Translational Sciences (NCATS)
